# High-throughput results (PubChem BioAssay)
# A selection: hits, their analogues and other compounds. The true share with any hit is near 4.7%.
# GPR32 ag = qHTS for Agonists of Human Resolvin D1 Receptor DRV1. Probable G-protein coupled receptor 32 (Homo sapiens), O75388. CHO-K1 GPR32 beta-arrestin PathHunter luminescence, 90 min; zero percent set by DMSO-only wells. activation, % at 76.9 µM. 48,000 compounds, 2.5% hits. AID 1346428, 2018;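 active means activation of at least 60% and not above a set upper limit, about 1 call in 100 departs from these limits; inconclusive means activation of 40% to 60%, or above that upper limit; inactive means activation under 40%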; further: 0% is about no effect
# Target sequence (O75388 whole entry, looked up): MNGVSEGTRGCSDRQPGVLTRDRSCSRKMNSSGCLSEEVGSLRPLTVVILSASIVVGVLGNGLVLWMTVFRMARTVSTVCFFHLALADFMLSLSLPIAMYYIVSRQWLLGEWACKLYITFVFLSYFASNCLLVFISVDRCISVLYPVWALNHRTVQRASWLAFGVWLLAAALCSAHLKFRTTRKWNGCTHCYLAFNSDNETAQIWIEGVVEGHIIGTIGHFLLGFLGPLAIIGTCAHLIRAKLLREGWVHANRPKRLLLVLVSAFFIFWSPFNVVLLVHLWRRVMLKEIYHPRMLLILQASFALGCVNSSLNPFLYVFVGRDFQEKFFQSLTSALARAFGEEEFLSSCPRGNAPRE
#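 Beta-arrestin recruitment read-out: luminescence from complemented beta-Gal in CHO-K1 GPR32 PathHunter cells, measured 1 h after detection reagent at ambient temperature following 90 min compound exposure at 37 °C; DMSO served as basal (EC0) control.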
# GALC G270D act = A Novel Cell-Based Assay to Identify Small Molecules for B -Galactocerebrosidase. AID 1159614, 2016. 145M-Twi-hGALC-G270D cells (Twitcher mouse brain line with human GALC G270D), HMU-beta-Gal fluorescence, 48 h. P54803. 45,000 compounds, 0.1% hits. Potency, µM (series often up to 57.5 µM), hits mostly activators; further: potency means the concentration at half of the fitted maximal effect; 0% is about no effect; nearly all actives have a fitted effect of over 65% in size
#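 Fluorescence readout: HMU-β-gal cleavage by mutant GALC (0.1 mM final, citrate/phosphate pH 5.2 with 1 mg/mL taurocholate), stopped with carbonate/bicarbonate plus Triton X-100. Cells: murine Twitcher 145M-Twi expressing human G270D GALC; qHTS for activators.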
# HTT-AS promoter = Primary qHTS for Identification of Small Molecule Activators of Huntingtin-Antisense Promoter Activity. Potency, µM (titrated, usually from 57.5 µM), inactives show at the top dose activity change, positive = activation, usual class: activators. 48,000 compounds, 0.24% hits. HEK293 HTT-AS promoter firefly luciferase reporter, 24 h; response scale: percent change from vehicle, -100% = no light. AID 1508624, 2021; further: potency means the concentration at half of the fitted maximal effect; nearly all actives have a fitted effect of over 55% in size
#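 HEK293 Fluc reporter, 2,500 cells/well, 24 h pre-culture; cpds up to 57.5 uM final, 24 h 37 degrees C; Dual-Glo, 10 min RT; normalized vehicle = 0%, zero RLU = -100%.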
# HTT promoter inh = Primary qHTS for Identification of Small Molecule Inhibitors of Huntingtin Promoter Activity; HEK293 HTT promoter firefly luciferase reporter, 24 h; Potency, µM (series often up to 57.5 µM), without a hit: top-dose activity change, negative = inhibition, usual class: inhibitors; 48,000 compounds, 0.93% hits; further: potency means the concentration at half of the fitted maximal effect; nearly all actives have a fitted effect of over 50% in size
#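 HEK293 luciferase promoter-reporter cells (2,500/well) plated 24 h, then compounds added at up to 57.5 uM final for 24 h at 37 °C. Firefly luminescence by Dual-Glo, normalized to vehicle (0%) and zero RLU (-100%).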
# NTMT1 inh = Primary qHTS for Inhibitors of N-terminal methyltransferase 1 (NTMT1): MTaseGlo Assay | N-terminal Xaa-Pro-Lys N-methyltransferase 1 (Homo sapiens), Q9BV86 | NTMT1 MTase-Glo SAH luminescence, purified enzyme | Potency, µM (titrated, usually from 114 µM), inactives show at the highest dose activity change, negative = inhibition, most hits filed as inhibitors | 59,000 compounds, 2.5% hits;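 further: potency means the concentration at half of the fitted maximal effect; plate controls were DMSO vehicle for no effect and no enzyme for full effect; nearly all actives have a fitted effect of over 65% in size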
# Target sequence (Q9BV86 whole entry, looked up): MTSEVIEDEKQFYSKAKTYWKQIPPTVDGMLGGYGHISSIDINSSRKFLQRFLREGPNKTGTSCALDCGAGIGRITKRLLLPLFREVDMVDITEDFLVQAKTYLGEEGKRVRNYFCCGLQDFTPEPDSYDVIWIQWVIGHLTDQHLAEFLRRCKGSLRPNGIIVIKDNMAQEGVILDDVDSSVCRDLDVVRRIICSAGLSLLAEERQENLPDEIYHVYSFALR
# FH mod = Identification of activators of human fumarate hydratase by quantitative high-throughput screening. Fumarate hydratase, mitochondrial (Homo sapiens), P07954. FH coupled MDH/diaphorase resazurin fluorescence, 15 min. Potency, µM (titrated, usually from 79.9 µM), for the others: at the top dose activity change, negative = inhibition, most hits filed as inhibitors. 54,000 compounds, 0.22% hits. AID 1347055, 2019; further: potency means the concentration at half of the fitted maximal effect; on the % scale 0 is the no-effect control and ±100 the full control effect; the screen sought activators but most active calls are inhibition curves; nearly all actives have a fitted effect of over 45% in size
# An asterisk follows results filed as active; i = inactive; ? = inconclusive; · = no result given; ! = not active in a repeat; [ ] = another dose, or the depositor's remark. Unless noted, the call rests on the fitted dose curve; in most records, active means well fitted curve in the direction sought with a large enough effect; inconclusive means small, poorly fitted or top-dose-only effect, or another doubt; inactive means no such curve, though single readings can be large; an effect the other way counts as inactive or inconclusive.
SMILES,GPR32 ag,GALC G270D act,HTT-AS promoter,HTT promoter inh,NTMT1 inh,FH mod
CC(C)c1ccc(NC(=O)CCNS(=O)(=O)c2cccc3nsnc23)cc1,75*,i,-21%,-20%,0%,-5%
O=C1Nc2ccccc2/C1=C/c1cc(Cl)c(O)c(Cl)c1,·,·,·,·,35µM*!,·
CCOc1ccc(CNCc2c(C(=O)O)n(Cc3ccc(OC)cc3)c3ccccc23)cc1,5,i,-40%,?,11%,-6%
Oc1ccc2ccccc2c1SSc1c(O)ccc2ccccc12,50,·,-22%,?,8.9µM*!,35µM*!
CCC(=O)O[C@H]1C(C)(C)[C@H]([C@@H](O)C(=O)OC)[C@]2(C)C(=O)[C@@]1(O)[C@H]1O[C@]13C1CC(=O)O[C@@H](c4ccoc4)[C@]1(C)CCC32 (stereo not given in full),·,·,·,·,4%[12.6 µM],7%[20.6 µM]
CCCc1nnc(NC(=O)Nc2ccccc2Cl)s1,-17,i,3.5µM*,48%,9%,-4%
COc1ccc(NS(=O)(=O)c2ccc3[nH]c4c(c3c2)CCCCC4)cc1,74*,i,-6%,?,?,-8%
Cc1ccccc1-n1nc(-c2c(-c3ccc(F)cc3)nn3c2NC[C@@H](CO)C3)ccc1=O,·,·,·,·,-14%[57.5 µM],1%
COc1ccc(-c2noc(N3CCC(C(=O)N4CCN(c5cccc(OC)c5)CC4)CC3)n2)cc1,1,i,-84%,2.2µM*,-2%,-17%
Cc1occc(=O)c1O[C@@H]1O[C@H](COC(=O)CC(C)(O)CC(=O)O)[C@@H](O)[C@H](O)[C@H]1O (stereo not given in full),·,·,·,·,10%[29.8 µM],0%[53.3 µM]
COc1ccc(C(=O)/C=C/c2cn(CC(O)CN3CCCCCC3)c3ccccc23)cc1OC (stereo not given),?,i,-26%,-20%,45µM*,-20%
CC(=O)c1ccc2c(c1)c1cc(C(C)=O)ccc1n2CCNC(C)C,·,·,·,·,-7%,·
CCOc1ccc(NC(=O)Nc2ccc(-c3nc4ccccc4[nH]3)cc2)cc1,·,·,·,·,4%,·
O=C1NC(=O)C(=Cc2ccc(-c3ccc(F)cc3O)o2)S1,·,·,?,10%,24µM*,-27%[53.3 µM]
Cc1ccccc1NC(=O)c1ccc2[nH]c(C)c(C)c2c1,-4,i,?,73%,-10%,3%
c1nc(NCC2CCCO2)c2ccc(-c3ccc4c(c3)OCO4)cc2n1 (stereo not given),·,·,·,·,-19%[57.5 µM],·
CNCC[C@H](Oc1cccc2ccccc12)c1cccs1,99*,i,-45%,?,?,-12%[53.3 µM]
CC(=O)N1CCc2cc(-c3nc(NC(=O)Cc4ccc5c(c4)OCO5)sc3C)ccc21,·,·,·,·,11%,·
COc1ccc(-c2ccccc2)cc1NS(=O)(=O)c1cc(Cl)cc(Cl)c1O,·,·,·,·,-28%[29.8 µM],-11%[53.3 µM]
CCC[C@@H]1C[C@@H](C(=O)N[C@H](C(C)Cl)[C@H]2O[C@H](SC)[C@H](O)[C@@H](O)[C@H]2O)N(C)C1 (stereo not given in full),·,·,·,·,13%[57.5 µM],22%
COc1cccc(NC(=O)CSc2nnc(-c3cccc(OC)c3)o2)c1,78*,i,14µM*,60%,6%,-20%
COc1cc(C(=O)Nc2ccc3nc4n(c(=O)c3c2)CCCCC4)cc(OC)c1OC,6,i,-11%,-14%,50µM*,-11%
CCN(c1ccccc1)c1nnc(NC(=O)Nc2cccc(C(F)(F)F)c2)s1,5,i,-14%,?,8%,4%
C=CC(C)(O)CC/C=C(\C)C(=O)OCC1OC(OC2CCC3(C)C(CCC4(C)C3CC=C3C5CC(C)(C)C(O)CC5(C(=O)O)CCC34C)C2(C)C)C(O)C(OC2OC(CO)C(O)C(OC3OC(CO)C(O)C(OC4OC(COC5OC(CO)C(O)C(O)C5O)C(O)C(O)C4O)C3O)C2O)C1O (stereo not given),·,·,·,·,6%[6.45 µM],2%[13.5 µM]
NNCCc1ccccc1,?,i,4µM*!,-7%,?,-8%[53.3 µM]
SMILES,GPR32 ag,GALC G270D act,HTT-AS promoter,HTT promoter inh,NTMT1 inh,FH mod
COc1cc(OC)cc(-c2cc3nc(C)c(CCC(=O)Nc4ccc(C(C)=O)cc4)c(C)n3n2)c1,-3,i,-78%,3.2µM*,7%,-6%
Cc1cc(C)c(NC(=O)Cn2c(=O)n(Cc3ccc(C(=O)NCc4ccco4)cc3)c(=O)c3sccc32)c(C)c1,-13,i,-32%,?,50µM*,-6%
CCOC(=O)N1CCc2c(sc(NCc3ccc(OC)c(OC)c3OC)c2C(=O)Nc2ccc(OC)cc2OC)C1,86*,i,-86%,?,20%,-15%
Cc1nc(-c2ccc(S(=O)(=O)NCc3ccc(OC(C)C)cc3)cc2)co1,?,i,-28%,?,0%,1%
C[C@H]1[C@H](C)CC[C@]2(C(=O)O[C@@H]3O[C@H](CO)[C@@H](O)[C@H](O)[C@H]3O)CC[C@]3(C(=O)O)C(=CCC4[C@@]5(C)CC[C@H](O[C@@H]6O[C@H](CO)[C@@H](O)[C@H](O)[C@H]6O)C(C)(C)C5CC[C@]43C)[C@H]12 (stereo not given in full),·,·,·,·,2%[12.6 µM],-1%[20.6 µM]
CC1=C(C(=O)Nc2ccccc2Cl)C(c2cccc(O)c2)n2ncnc2N1 (stereo not given),-5,i,-6%,-9%,1%,-11%
Cc1ccc(C)c(N2CCN(S(=O)(=O)c3cc(C(=O)Nc4ccc(Oc5ccccc5)cc4)ccc3F)CC2)c1,-7,i,-41%,2µM*,6%,2%
CC(=O)N1CCCC1c1nc2ccccc2n1Cc1c(F)cccc1Cl (stereo not given),-7,i,-12%,-11%,89µM*,-3%
CCOC(=O)N1CCc2c(sc(NCc3cccs3)c2C(=O)Nc2ccc(OC)cc2OC)C1,1,?,-91%,7.9µM*,11%,-33%
CCC(=O)N1c2ccccc2CC1C(=O)NCCN1CCN(c2cc(Cl)ccc2C)CC1 (stereo not given),69*,i,-33%,-26%,-4%,-4%
CCCCNc1ncc2c(-c3ccc(CN4CCN(C)CC4)cc3)cn(C3CCC(O)CC3)c2n1 (stereo not given),·,·,·,·,79µM*!,-4%
COc1ccccc1N1CCN(c2ncnc3c2nc2n3CCCC2)CC1,63*,i,-33%,?,?,-10%
CC(=O)c1ccc(N2CCN(C(=O)CCCCn3c(=O)[nH]c4ccsc4c3=O)CC2)cc1,27,i,-21%,-2%,-19%,-11%
Cc1cnc(-c2ccccc2C(F)F)nc1NCc1ccc(-n2ccnn2)cc1,·,·,·,·,0%,·
Cc1ccc(S(=O)(=O)Nc2ccc3nc(-c4ccc(F)cc4)oc3c2)cc1,66*,i,-20%,-3%,7%,?
O=C(O)c1ccc(-c2noc(-c3ccccc3F)n2)cc1,·,·,·,·,22µM*,·
CCN(CC)CCCC(C)Nc1c2ccc(Cl)cc2nc2ccc(OC)cc12 (stereo not given),11,i,-2%,9%,45µM*!,3%[53.3 µM]
